Measurements: PubChem BioAssay (Tox21)
Active and inactive are the calls of the source. A call without a number means that no potency is given here. Calls come from the whole dose curve; as a rule, active = well fitted activation curve with a large enough effect in the repeat runs; inconclusive = weak or mixed curves; inactive = flat fitted curve, though single readings scatter.

test: Caspase-3/7 induction in CHO-K1 cells by small molecules, qHTS assay (AID 1346980); settings: CHO-K1 caspase-3/7 induction, Caspase-Glo luminescence, 17 h; series mostly up to 92.4 µM; note: nearly all actives have a fitted effect of over 15% in size
In short: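 Luminescent Caspase-Glo 3/7 read (30min, room temperature) quantified apoptosis induction. Cells were wild-type CHO-K1, treated with compound for 17hr at 37 C and 5% CO2.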

Row | Structure (SMILES) | Potency
1 | CCN(C(=O)c1cc(C)cc(OC[C@H](C)Nc2ccncc2)c1)C(C)C | inactive
2 | CCCC1O[C@@H]2C[C@H]3[C@@H]4CCC5=CC(=O)C=C[C@]5(C)[C@H]4[C@@H](O)C[C@]3(C)[C@]2(C(=O)CO)O1 (stereo not given in full) | inactive
3 | C[n+]1ccn(Cc2ccccc2)c1 | inactive
4 | O=C(Nc1ccc(Oc2ccc(Cl)cc2)c(Cl)c1)c1cc(I)cc(I)c1O | inactive
5 | CCCC(C)c1ccccc1O (stereo not given) | inactive
6 | OCc1c[nH]c2ccccc12 | inactive
7 | CC(C)OC(=O)c1cc2c(OCC(O)CNC(C)(C)C)cccc2[nH]1 (stereo not given) | inactive
8 | CCc1oc2ccccc2c1C(=O)c1cc(Br)c(O)c(Br)c1 | inactive
9 | O=c1[nH]sc2cc(Cl)ccc12 | inactive
10 | NC(=NCCCCCCN=C(N)/N=C(\N)Nc1ccc(Cl)cc1)/N=C(\N)Nc1ccc(Cl)cc1 | inactive
11 | CCCCCCCCOc1ccccc1C(=O)Nc1ccc(C(=O)OCC[N+](C)(CC)CC)cc1 | inactive
12 | CN(C)c1ccc(C2(c3ccc(N(C)C)cc3)OC(=O)c3cc(N(C)C)ccc32)cc1 | inactive
13 | Oc1c(Cl)cc(Cl)c2cccnc12 | inactive
14 | CCCCCCCCOC(=O)c1ccc(O)cc1 | inactive
15 | CCCCCCOC(=O)c1ccc(O)cc1 | inactive
16 | CCCCCCCCCOC(=O)c1ccc(O)cc1 | inactive
17 | CCCCC(CC)COC(=O)c1ccccc1C(=O)O (stereo not given) | inactive
18 | COCCCC/C(=N\OCCN)c1ccc(C(F)(F)F)cc1 | inactive
19 | CCC1OCC(COc2ccc(Oc3ccccc3)cc2)O1 (stereo not given) | inactive
20 | Cc1onc(-c2ccccc2Cl)c1C(=O)N[C@@H]1C(=O)N2[C@@H]1SC(C)(C)[C@@H]2C(=O)O | inactive
